# A1 inh – inducers of caspase activity in MEF A1-2A-BIM cells, primary screen, A1 inhibitor project, cell-based, CaspaseGlo luminescence; 21,000 compounds, 0.51% hits; AID 2241, 2010; caspase-Glo luminescence, 3 h; percent of clofoctol signal, DMSO as zero; caspase activation, % (concentration not given with the values);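 active means most replicate scores above 10, or exactly half above 10 with mean activity above 10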;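 further: effector caspase 3 and 7 activity cleaving a DEVD luciferin substrate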
# Active calls of the source: *. The full list was thinned out, with hits kept by preference.
SMILES,A1 inh
C/C=C(\C)C(=O)OC1C(C)=C2C(C1OC(=O)CCCCCCC)C(C)(OC(C)=O)CC(OC(=O)CCC)C1(O)C2OC(=O)C1(C)O (configuration not stated),2
C[C@@H]1CCC/C=C/[C@H]2C[C@@H](O)C[C@@H]2[C@@H](O)/C=C\C(=O)O1,5
CC(C)[C@]12O[C@H]1[C@@H]1O[C@]13[C@]1(O[C@H]1C[C@H]1C4=C(CC[C@@]13C)C(=O)OC4)[C@@H]2O,16*
C/C=C(/C)C(=O)O[C@H]1C(C)=C2[C@H]([C@@H]1OC(=O)CCCCCCC)[C@@](C)(OC(C)=O)C[C@H](OC(=O)CCC)[C@@]1(O)[C@H]2OC(=O)[C@@]1(C)O,12*
CC(=O)O[C@H]1CC[C@]2(C=O)[C@H]3CC[C@]4(C)[C@@H](C5=CC(=O)OC5)CC[C@]4(O)[C@@H]3CC[C@]2(O)C1,0
COc1cc2c(cc1OC)C(C)NCC2 (configuration not stated),0
CCN(CC)c1nc2ccccc2c(=O)n1-c1ccccc1,0
COc1cc2c(cc1O)CCNC2C (configuration not stated),-1
CO/C1=C/C(C)=C/[C@@H](C)[C@@H](O)[C@@H](C)C/C(C)=C/C=C\[C@H](OC)[C@@H]([C@@H](C)[C@@H](O)[C@H](C)[C@@]2(O)C[C@@H](O)[C@H](C)[C@@H](C(C)C)O2)OC1=O,0
C/C=C(\C)[C@H](O)[C@H](C)/C=C(C)/C=C/C/C(C)=C/Cc1[nH]c(OC)c(OC)c(=O)c1C,0
CCC(C)[C@H]1C(=O)O[C@H](C(C)C)C(=O)N(C)[C@@H](C(C)CC)C(=O)O[C@H](C(C)C)C(=O)N(C)[C@@H](C(C)CC)C(=O)O[C@H](C(C)C)C(=O)N1C (some centres not stated),86*
O=C(c1noc2c1COc1ccccc1-2)N1CCC2(CC1)OCCO2,-6
CCOC(=S)SCc1nc2ccccc2c(=O)n1-c1ccccc1,0
CN(C)C(=O)Oc1nnc(SCCS(=O)(=O)c2ccc(F)cc2)n1-c1ccccc1,0
COc1ccc2c(c1OC)C(=O)O[C@H]2[C@H]1c2cc3c(cc2CCN1C)OCO3,1
C[C@H]1O[C@@H](O[C@H]2C[C@@H](O)[C@]3(CO)C4C(CC[C@]3(O)C2)[C@@]2(O)CC[C@H](C3=CC(=O)OC3)[C@@]2(C)C[C@H]4O)[C@@H](O)[C@@H](O)[C@H]1O (some centres not stated),-1
c1cncc(C2N=C(c3cnccn3)NN2)c1 (configuration not stated),-3
CC(=O)OC1CCC2(C)C(CC[C@@H]3[C@@H]2CCC2(C)C(C4=CC(=O)OC4)CCC32O)C1 (some centres not stated),0
Cc1cc(OCc2c(F)cccc2Cl)c2c3c(c(=O)oc2c1)CCCC3,1
CC(C)n1[nH]c(=O)c2c1NC(=O)CSC2c1ccc(Br)cc1 (configuration not stated),1
C[C@H]1CC[C@@H]2[C@@H](C)[C@H]3[C@H](C[C@H]4[C@@H]5CC=C6CC(O[C@@H]7O[C@H](CO)[C@@H](O)[C@H](O[C@@H]8O[C@H](CO)[C@@H](O)[C@H](O)[C@H]8O)[C@@H]7O[C@@H]7O[C@@H](C)[C@H](O)[C@@H](O)[C@H]7O)CC[C@]6(C)[C@H]5CC[C@]34C)N2C1 (some centres not stated),-2
Fc1ccc(Sc2c(F)c(F)nc(N3CCNCC3)c2F)cc1,2
C=CC/C=C\C/C=C\CCCCCCCc1cc(O)cc(O)c1,0
COC1CC(O[C@H]2CC[C@@]3(C)C(CCC4C3CC[C@]3(C)C(C5=CC(=O)OC5)CCC43O)C2)OC(C)C1OC1OC(COC2OC(CO)C(O)C(O)C2O)C(O)C(O)C1O (some centres not stated),0
CCNCC(O)c1cccc(OC(=O)c2ccccc2C)c1 (configuration not stated),0
SMILES,A1 inh
COC[C@H]1OC(=O)c2coc3c2[C@@]1(C)C1=C(C3=O)[C@@H]2CCC(=O)[C@@]2(C)C[C@H]1OC(C)=O,62*
CCOC(=O)c1cc(C(C)(C)C)nc(OC(=O)N(C)C)c1C#N,0
CC(=O)NC1C(OC2OC(CC(O)C3OC(n4ccc(=O)[nH]c4=O)C(O)C3O)C(O)C(O)C2NC(=O)/C=C/CCCCCCCCCC(C)C)OC(CO)C(O)C1O (configuration not stated),3
Cc1cc(Br)c(NC(=O)C2C(C)(C)C2(C)C)c(Br)c1,0
COc1ccc2c(c1OC)CN1CCc3cc4c(cc3C1C2)OCO4 (configuration not stated),-1
CC[C@H]1CN2CCc3cc(OC)c(OC)cc3[C@@H]2C[C@@H]1C[C@H]1NCCc2cc(O)c(OC)cc21,19*
CC1C/C=C/C2C3OC3(C)C(C)C3C(Cc4ccccc4)NC(=O)C23OC(=O)O/C=C/C(C)(O)C1=O (configuration not stated),16*
CO[C@H]1[C@@H](O)[C@@H](C)O[C@@H](O[C@@H]2C=C3C(OC(C)=O)CC4(O)C(CC[C@]5(C)[C@@H](C6=CC(=O)OC6)CC[C@]45O)[C@@]3(C)CC2)[C@@H]1O (some centres not stated),1
COc1ccc2c(c[n+](C)c3c4cc5c(cc4ccc23)OCO5)c1OC,161*
CN(C)C(=O)Oc1cccc(N)c1,1

# Screening data as filed in PubChem BioAssay.
